In the supplement of paper PMC11732987, “Enantioselective OTUD7B fragment discovery through chemoproteomics screening and high-throughput optimisation” (Communications Chemistry, 2025):

Columns and labels:
Experiment in all cases: log2 ratio of Biotin-Ahx-Ub-VS probe labelling (fragment/DMSO); higher = less target engagement (more negative = stronger competition), active = hit call of the paper (q ≤ 0.05, log2 ratio ≤ -1)
Details in all cases: compound concentration: 200 uM; treatment time: 3 h
USP19 = target: T1, USP19 (UniProt O94966)
T1 sequence (whole entry): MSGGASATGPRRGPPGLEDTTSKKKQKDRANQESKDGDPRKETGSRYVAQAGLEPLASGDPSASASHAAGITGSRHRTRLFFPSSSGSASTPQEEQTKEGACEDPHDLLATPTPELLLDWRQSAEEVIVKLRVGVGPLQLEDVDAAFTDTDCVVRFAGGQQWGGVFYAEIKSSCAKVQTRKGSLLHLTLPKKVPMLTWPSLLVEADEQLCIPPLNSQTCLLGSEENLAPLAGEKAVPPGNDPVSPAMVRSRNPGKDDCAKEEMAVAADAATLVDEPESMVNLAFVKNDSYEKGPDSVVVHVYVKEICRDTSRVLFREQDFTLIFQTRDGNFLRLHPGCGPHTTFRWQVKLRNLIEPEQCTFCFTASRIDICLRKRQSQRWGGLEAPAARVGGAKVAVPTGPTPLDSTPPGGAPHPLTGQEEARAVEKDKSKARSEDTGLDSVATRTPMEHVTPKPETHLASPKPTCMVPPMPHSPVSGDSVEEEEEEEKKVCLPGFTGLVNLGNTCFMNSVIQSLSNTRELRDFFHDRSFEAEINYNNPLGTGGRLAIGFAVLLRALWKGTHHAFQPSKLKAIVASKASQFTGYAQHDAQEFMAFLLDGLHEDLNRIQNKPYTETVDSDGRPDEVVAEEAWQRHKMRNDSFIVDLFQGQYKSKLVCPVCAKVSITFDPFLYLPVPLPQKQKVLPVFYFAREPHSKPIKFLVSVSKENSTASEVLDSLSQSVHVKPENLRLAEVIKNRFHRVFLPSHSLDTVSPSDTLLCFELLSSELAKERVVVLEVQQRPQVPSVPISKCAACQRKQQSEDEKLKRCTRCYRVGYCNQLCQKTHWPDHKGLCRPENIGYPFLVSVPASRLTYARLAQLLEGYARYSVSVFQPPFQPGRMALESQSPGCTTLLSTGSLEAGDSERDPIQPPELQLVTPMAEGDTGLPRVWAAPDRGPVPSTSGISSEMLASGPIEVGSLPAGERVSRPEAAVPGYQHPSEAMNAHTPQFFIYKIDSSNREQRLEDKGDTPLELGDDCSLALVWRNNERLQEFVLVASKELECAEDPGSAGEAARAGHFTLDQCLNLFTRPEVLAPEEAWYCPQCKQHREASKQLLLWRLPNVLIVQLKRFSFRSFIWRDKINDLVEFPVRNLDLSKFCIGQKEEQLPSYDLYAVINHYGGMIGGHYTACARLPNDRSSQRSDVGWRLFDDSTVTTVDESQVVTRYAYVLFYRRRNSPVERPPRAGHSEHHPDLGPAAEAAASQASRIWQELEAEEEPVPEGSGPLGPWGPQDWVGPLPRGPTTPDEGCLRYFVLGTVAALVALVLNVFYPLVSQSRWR
Method in brief: (§1)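 The table lists average log2 ratios of fragment over vehicle, from an unpaired t-test on global-median-normalised Spectronaut label-free quantities. Proteins with ≥2 unique peptides were used. Samples were HEK293T lysate (495 µg) treated in triplicate with fragment at 200 µM or vehicle for 3 h, then with Biotin-Ahx-Ub-VS (0.5 µM final) for 1 h, with labelled DUBs NeutrAvidin-enriched and run by diaPASEF LC-MS/MS.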

USP22 = target: T2, USP22 (UniProt Q9UPT9)
T2 sequence (whole entry): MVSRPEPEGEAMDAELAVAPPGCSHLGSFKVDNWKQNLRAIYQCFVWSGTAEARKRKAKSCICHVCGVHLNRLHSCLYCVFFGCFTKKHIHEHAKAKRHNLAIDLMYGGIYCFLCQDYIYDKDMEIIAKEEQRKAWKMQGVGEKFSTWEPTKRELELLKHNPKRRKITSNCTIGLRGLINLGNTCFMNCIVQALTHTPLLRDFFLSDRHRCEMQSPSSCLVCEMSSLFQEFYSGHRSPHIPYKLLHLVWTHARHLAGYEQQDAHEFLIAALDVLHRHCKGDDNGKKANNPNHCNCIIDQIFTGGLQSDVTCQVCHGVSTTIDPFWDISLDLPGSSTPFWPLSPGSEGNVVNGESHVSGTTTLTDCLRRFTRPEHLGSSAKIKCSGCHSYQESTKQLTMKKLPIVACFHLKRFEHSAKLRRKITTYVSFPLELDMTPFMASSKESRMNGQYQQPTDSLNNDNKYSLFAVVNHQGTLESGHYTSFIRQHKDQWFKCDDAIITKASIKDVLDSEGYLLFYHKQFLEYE
Method in brief: as §1

USP24 = USP24 (UniProt Q9UPU5)
Method in brief: as §1

USP25 = target: T3, USP25 (UniProt Q9UHP3)
T3 sequence (whole entry): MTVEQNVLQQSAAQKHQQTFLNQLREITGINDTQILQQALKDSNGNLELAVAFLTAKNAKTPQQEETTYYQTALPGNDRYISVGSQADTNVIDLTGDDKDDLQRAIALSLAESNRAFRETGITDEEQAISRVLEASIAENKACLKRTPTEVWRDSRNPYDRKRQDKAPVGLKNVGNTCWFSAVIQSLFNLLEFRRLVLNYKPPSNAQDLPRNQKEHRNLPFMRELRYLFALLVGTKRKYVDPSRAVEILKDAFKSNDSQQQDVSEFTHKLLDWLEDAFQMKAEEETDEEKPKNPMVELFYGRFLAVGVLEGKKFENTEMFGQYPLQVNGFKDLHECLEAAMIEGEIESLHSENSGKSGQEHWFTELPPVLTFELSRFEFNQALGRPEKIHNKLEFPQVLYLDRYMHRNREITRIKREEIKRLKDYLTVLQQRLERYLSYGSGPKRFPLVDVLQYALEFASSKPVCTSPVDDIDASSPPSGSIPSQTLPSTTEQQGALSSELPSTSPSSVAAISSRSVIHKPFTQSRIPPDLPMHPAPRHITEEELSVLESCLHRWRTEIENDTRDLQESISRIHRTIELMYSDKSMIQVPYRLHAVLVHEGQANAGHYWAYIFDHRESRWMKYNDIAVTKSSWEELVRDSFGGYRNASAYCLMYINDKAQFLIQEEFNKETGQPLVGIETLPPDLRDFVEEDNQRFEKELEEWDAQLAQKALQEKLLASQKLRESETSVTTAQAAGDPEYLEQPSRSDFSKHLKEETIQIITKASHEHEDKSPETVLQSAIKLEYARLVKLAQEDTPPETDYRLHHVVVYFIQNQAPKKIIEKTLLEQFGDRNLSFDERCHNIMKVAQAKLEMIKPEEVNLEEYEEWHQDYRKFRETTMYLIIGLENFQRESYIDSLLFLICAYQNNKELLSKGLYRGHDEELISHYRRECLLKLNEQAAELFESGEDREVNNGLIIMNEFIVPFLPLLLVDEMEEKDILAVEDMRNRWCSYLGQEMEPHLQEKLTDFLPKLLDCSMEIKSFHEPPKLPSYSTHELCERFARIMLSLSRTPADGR
Method in brief: as §1

USP28 = target: T4, USP28 (UniProt Q96RU2)
T4 sequence (whole entry): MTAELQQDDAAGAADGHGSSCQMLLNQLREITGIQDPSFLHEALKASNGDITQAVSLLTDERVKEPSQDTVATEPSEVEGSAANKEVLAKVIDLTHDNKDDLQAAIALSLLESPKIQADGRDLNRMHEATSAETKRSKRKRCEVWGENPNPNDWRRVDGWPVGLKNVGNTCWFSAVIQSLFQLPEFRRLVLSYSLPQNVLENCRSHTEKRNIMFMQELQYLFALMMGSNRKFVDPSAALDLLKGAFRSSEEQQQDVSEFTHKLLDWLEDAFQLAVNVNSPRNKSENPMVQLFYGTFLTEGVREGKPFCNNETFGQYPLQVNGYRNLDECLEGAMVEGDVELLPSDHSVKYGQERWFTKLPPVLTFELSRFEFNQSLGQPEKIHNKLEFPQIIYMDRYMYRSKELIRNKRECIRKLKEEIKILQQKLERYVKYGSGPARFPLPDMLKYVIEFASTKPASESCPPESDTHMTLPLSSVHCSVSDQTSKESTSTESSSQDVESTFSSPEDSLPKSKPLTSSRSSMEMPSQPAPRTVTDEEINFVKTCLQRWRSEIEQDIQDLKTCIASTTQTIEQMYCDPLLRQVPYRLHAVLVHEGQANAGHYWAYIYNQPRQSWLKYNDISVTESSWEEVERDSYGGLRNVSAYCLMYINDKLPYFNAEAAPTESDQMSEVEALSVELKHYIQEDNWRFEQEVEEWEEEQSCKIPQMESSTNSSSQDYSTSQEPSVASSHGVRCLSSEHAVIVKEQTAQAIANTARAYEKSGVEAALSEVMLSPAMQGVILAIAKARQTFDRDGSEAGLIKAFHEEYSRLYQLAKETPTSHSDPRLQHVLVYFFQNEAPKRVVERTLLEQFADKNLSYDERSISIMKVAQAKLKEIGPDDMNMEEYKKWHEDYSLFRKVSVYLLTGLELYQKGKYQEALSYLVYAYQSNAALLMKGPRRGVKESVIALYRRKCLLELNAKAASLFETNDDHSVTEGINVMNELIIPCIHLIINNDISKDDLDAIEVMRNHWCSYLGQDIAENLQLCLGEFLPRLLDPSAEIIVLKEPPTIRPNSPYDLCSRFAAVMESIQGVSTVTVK
Method in brief: as §1

Measured: log2 ratio of Biotin-Ahx-Ub-VS probe labelling

Chain of USP24 (Q9UPU5 whole entry): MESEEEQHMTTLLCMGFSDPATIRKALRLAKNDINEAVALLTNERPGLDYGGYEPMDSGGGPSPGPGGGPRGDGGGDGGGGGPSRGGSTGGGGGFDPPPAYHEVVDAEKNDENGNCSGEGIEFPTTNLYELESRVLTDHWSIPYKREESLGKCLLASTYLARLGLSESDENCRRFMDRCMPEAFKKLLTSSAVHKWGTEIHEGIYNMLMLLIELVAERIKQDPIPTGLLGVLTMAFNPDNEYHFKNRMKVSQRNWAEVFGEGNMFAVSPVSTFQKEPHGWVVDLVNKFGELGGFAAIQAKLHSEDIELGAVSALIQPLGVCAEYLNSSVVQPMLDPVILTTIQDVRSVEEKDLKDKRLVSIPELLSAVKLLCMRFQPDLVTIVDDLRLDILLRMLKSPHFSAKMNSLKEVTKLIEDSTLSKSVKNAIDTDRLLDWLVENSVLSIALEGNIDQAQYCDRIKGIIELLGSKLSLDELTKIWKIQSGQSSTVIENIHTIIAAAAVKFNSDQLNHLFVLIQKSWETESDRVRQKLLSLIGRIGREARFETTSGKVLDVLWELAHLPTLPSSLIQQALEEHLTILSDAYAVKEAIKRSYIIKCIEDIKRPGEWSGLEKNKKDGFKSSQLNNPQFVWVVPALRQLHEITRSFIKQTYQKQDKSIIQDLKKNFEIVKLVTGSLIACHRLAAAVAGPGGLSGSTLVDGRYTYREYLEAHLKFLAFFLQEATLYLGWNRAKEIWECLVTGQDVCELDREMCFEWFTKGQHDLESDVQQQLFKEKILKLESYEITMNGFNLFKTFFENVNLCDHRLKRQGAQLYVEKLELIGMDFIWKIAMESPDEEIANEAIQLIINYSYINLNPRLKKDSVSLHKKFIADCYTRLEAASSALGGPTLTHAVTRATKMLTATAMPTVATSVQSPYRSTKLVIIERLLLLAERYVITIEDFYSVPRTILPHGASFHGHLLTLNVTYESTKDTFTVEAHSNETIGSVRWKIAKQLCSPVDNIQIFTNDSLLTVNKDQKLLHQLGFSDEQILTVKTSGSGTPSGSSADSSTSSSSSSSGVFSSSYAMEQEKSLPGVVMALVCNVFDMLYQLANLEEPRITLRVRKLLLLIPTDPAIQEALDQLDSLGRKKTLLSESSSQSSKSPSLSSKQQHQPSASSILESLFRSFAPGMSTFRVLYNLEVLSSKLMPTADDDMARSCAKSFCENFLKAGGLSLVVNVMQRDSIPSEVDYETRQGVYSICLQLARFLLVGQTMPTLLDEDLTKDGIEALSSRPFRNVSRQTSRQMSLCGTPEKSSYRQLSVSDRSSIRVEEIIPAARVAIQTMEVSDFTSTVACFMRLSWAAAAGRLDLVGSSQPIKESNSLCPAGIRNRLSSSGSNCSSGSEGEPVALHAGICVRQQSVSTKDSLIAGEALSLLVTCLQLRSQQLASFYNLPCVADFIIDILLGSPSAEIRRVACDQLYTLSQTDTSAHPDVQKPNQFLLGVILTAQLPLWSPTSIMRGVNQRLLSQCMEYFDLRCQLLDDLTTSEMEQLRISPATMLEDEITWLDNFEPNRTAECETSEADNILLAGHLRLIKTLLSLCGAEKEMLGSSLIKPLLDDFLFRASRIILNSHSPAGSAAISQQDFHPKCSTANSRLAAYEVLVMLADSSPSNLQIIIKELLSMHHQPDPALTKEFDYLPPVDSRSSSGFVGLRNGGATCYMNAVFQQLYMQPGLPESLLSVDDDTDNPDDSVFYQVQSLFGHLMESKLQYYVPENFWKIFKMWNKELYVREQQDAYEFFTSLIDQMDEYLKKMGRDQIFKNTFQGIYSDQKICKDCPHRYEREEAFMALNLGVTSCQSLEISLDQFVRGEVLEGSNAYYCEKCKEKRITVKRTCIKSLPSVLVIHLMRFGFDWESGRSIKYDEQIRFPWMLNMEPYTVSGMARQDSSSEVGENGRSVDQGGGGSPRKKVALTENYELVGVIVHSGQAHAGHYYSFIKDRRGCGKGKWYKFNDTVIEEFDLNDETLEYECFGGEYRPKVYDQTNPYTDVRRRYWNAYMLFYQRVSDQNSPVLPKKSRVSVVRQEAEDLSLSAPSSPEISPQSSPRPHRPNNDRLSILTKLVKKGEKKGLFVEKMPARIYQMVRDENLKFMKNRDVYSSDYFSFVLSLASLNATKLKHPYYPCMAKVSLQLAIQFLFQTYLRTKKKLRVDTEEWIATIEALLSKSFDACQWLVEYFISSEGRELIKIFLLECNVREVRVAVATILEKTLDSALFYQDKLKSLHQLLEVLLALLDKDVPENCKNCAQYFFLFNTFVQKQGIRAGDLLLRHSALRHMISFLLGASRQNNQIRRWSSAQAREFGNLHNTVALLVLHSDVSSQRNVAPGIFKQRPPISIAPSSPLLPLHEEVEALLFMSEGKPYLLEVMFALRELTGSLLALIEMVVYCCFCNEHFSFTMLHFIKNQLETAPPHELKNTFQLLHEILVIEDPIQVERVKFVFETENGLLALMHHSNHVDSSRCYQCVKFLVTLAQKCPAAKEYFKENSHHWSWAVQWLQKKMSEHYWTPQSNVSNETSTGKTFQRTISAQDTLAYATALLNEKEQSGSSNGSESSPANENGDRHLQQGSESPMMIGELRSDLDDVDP

CC(NC(=O)CCl)c1cc2n(n1)CCCC2.Cl (stereo not given)
inactive: USP19 -0.153 | USP22 0.0191 | USP24 -0.262 | USP25 -0.378 | USP28 -0.582
